For 38 compounds, relative cell viability results are on record in the supplement of paper PMC9588786.

± gives the standard deviation of the averaged measurements.
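Note: viability read as CCK-8 absorbance at 450 nm in cells co-exposed to the GPX4 inhibitor RSL3, relative to a 0.01% DMSO vehicle control.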

The subject of the assay is HT-1080. The experiment in a line: relative cell viability with RSL3 co-treatment (fraction of control); higher = stronger protection from RSL3-induced ferroptosis (higher viability). The following applies: 10 µM.
Turning to `Cc1cc(C)c(/C=C2\C(=O)Nc3ccccc32)[nH]1` [Semaxanib (SU5416)], the relative cell viability was 0.983 ± 0.15.

Consider `COc1cc2ncnc(Nc3ccc(F)c(Cl)c3)c2cc1OCCCN1CCOCC1` [Gefitinib (ZD1839)], for which the relative cell viability stood at 0.66 ± 0.072.

As to `O=C(Nc1ccccc1C(=O)NC1CCCCNC1=O)c1cc2ccccc2s1` (stereo not drawn), the relative cell viability worked out at 0.803 ± 0.011.

In the case of `Cc1[nH]nc2ccc(-c3cncc(OC[C@@H](N)Cc4ccccc4)c3)cc12`, the relative cell viability came out at 0.59 ± 0.02.

As to `C[C@@H]1COC(Nc2ccc3ncnc(Nc4ccc(OCc5nccs5)c(Cl)c4)c3c2)=N1` [Varlitinib], the relative cell viability came to 0.597 ± 0.1.

On to `COc1cc2c(Oc3ccc4[nH]c(C)cc4c3F)ncnc2cc1OCCCN1CCCC1` [Cediranib (AZD2171)], for which the relative cell viability was 0.283 ± 0.023.

For the compound `Cn1cc(-c2ccc3ncc(Cc4ccc5ncccc5c4)n3n2)cn1`, the relative cell viability is 0.727 ± 0.11.

Consider `CNC(=O)c1cccc(-c2ccc3c(N4CCOC[C@@H]4C)nc(N4CCOC[C@@H]4C)nc3n2)c1` [Vistusertib (AZD2014)], for which the relative cell viability is 0.52 ± 0.18.

With `Cc1nc(Nc2cnn(C3CCNCC3)c2)nc2c1N(C)C(=O)c1cc3ccccc3cc1N2C`, the relative cell viability is 0.627 ± 0.09.

Consider `COc1cc(OC)c(/C=C/S(=O)(=O)Cc2ccc(OC)c(NCC(=O)O)c2)c(OC)c1`, for which the relative cell viability stood at 0.7 ± 0.026.

Consider `Cc1ccc2nc(NCCN)c3ncc(C)n3c2c1`, for which the relative cell viability worked out at 0.703 ± 0.015.

As for `C=CC(=O)Nc1cc(Nc2nccc(-c3cn(C)c4ccccc34)n2)c(OC)cc1N(C)CCN(C)C` [Osimertinib (AZD9291)], the relative cell viability was 0.403 ± 0.068.

With `COC(=O)c1ccc2c(c1)NC(=O)/C2=C(\Nc1ccc(N(C)C(=O)CN2CCN(C)CC2)cc1)c1ccccc1` [Nintedanib (BIBF 1120)], the relative cell viability was found to be 0.9 ± 0.12.

On to `C[C@@H](Oc1cc(-n2cnc3ccc(CN4CCN(C)CC4)cc32)sc1C(N)=O)c1ccccc1C(F)(F)F`, for which the relative cell viability was found to be 0.573 ± 0.042.

Turning to `C[C@@H](NC(=O)c1ncnc(N)c1Cl)c1ncc(C(=O)Nc2cc(C(F)(F)F)c(Cl)cn2)s1`, the relative cell viability is 0.6467 ± 0.0058.

On to `Cc1cn(-c2cc(NC(=O)c3ccc(C)c(Nc4nccc(-c5cccnc5)n4)c3)cc(C(F)(F)F)c2)cn1` [Nilotinib (AMN-107)], for which the relative cell viability was determined as 0.507 ± 0.021.

Regarding `Nc1ncnc2c1c(-c1cnc3[nH]ccc3c1)nn2C1CCCC1`, the relative cell viability came to 0.397 ± 0.092.

As for `CS(=O)(=O)CCNCc1ccc(-c2ccc3ncnc(Nc4ccc(OCc5cccc(F)c5)c(Cl)c4)c3c2)o1`, the relative cell viability was 0.673 ± 0.032.

Turning to `CCCCCCCCCCCCCCCCOP(=O)([O-])OCC[N+](C)(C)C` [Miltefosine], the relative cell viability is 0.6 ± 0.13.

For the compound `CCN(CC)CCCC(C)Nc1nc(C)cc(Nc2ccc3nc(C)cc(N)c3c2)n1` (stereo not drawn), the relative cell viability is 0.583 ± 0.15.

`CCn1c2ccccc2c2cc(Nc3ccnc(NCCCN4CCOCC4)n3)ccc21`: the relative cell viability came out at 0.64 ± 0.089.

As to `C[S+]([O-])c1ccc(-c2nc(-c3ccc(F)cc3)c(-c3ccncc3)[nH]2)cc1` (stereo not drawn), the relative cell viability turned out to be 0.603 ± 0.032.

As for `CC[C@H](CO)Nc1nc(NCc2ccccc2)c2ncn(C(C)C)c2n1` [Roscovitine (Seliciclib,CYC202)], the relative cell viability is 0.793 ± 0.12.

Take `COc1cc2ncnc(Nc3cccc(Cl)c3F)c2cc1OC(=O)N1CCN(C)C[C@H]1C`: the relative cell viability worked out at 0.617 ± 0.025.

Take `Nc1ccc(-c2ccc3ncc4ccc(=O)n(-c5cccc(C(F)(F)F)c5)c4c3c2)cn1` [Torin 2]: the relative cell viability was found to be 0.687 ± 0.047.

As to `CS(=O)(=O)N1CCN(Cc2cc3nc(-c4cccc5[nH]ncc45)nc(N4CCOCC4)c3s2)CC1` [Pictilisib (GDC-0941)], the relative cell viability amounted to 0.547 ± 0.11.

In the case of `CO[C@H]1C[C@@H]2CC[C@@H](C)[C@@](O)(O2)C(=O)C(=O)N2CCCC[C@H]2C(=O)O[C@H]([C@H](C)C[C@@H]2CC[C@@H](O)[C@H](OC)C2)CC(=O)[C@H](C)/C=C(\C)[C@@H](O)[C@@H](OC)C(=O)[C@H](C)C[C@H](C)/C=C/C=C/C=C/1C` [Rapamycin (Sirolimus)], the relative cell viability was 0.387 ± 0.085.

Turning to `O=C1NC(=O)/C(=C/c2ccc(-c3ccc(F)cc3O)o2)S1`, the relative cell viability was found to be 0.75 ± 0.052.

For `COc1cc(Nc2ncc(F)c(Nc3ccc4c(n3)NC(=O)C(C)(C)O4)n2)cc(OC)c1OC` [R406 (free base)], the relative cell viability is 0.79 ± 0.02.

Regarding `COc1cc2ncnc(Oc3ccc(CC(=O)Nc4cnn(C(C)C)c4)cc3)c2cc1OC`, the relative cell viability was 0.643 ± 0.33.

Regarding `Cc1nc(N)sc1-c1ccnc(Nc2ccc(N3CCOCC3)cc2)n1`, the relative cell viability was 0.6 ± 0.095.

As to `O=c1[nH]nc(Sc2ncc([N+](=O)[O-])s2)n1-c1ccc2c(c1)OCCO2`, the relative cell viability stood at 0.533 ± 0.045.

With `CS(=O)(=O)c1cccc(CNc2nc(Nc3ccc4c(c3)CCC(=O)N4)ncc2C(F)(F)F)c1`, the relative cell viability is 0.91 ± 0.085.

For `CCOc1ccn(-c2ccc(F)cc2)c(=O)c1C(=O)Nc1ccc(Oc2ccnc(N)c2Cl)c(F)c1`, the relative cell viability worked out at 0.51 ± 0.092.

As for `NCC(=O)Nc1ccc(-n2nc(C(F)(F)F)cc2-c2ccc3c(ccc4ccccc43)c2)cc1`, the relative cell viability was determined as 0.06 ± 0.056.

On to `O=C(O)c1ccc(N2C(=O)/C(=C\c3ccc(-c4ccc([N+](=O)[O-])cc4)o3)C=C2c2ccccc2)cc1`, for which the relative cell viability stood at 1.24 ± 0.092.

As for `CC(C)c1cnn2c(NCc3ccccc3)cc(NCCCCCCN)nc12`, the relative cell viability worked out at 0.623 ± 0.085.

Consider `Oc1ccc(Nc2nc(-c3ccc(Cl)cc3)cs2)cc1`, for which the relative cell viability came out at 0.66 ± 0.095.
